Laboratory results as given in PubChem BioAssay (NCATS).
“And” between values parts separate entries of the source, which are not always exact repeats. Equal entries are not always repeated. Records with an inconclusive call do not appear. The source made the active and inactive calls. The call rests on the fitted dose curve; in most records, active means well fitted cell-killing curve with a large enough effect; inconclusive means small, poorly fitted or top-dose-only effect, or effect the other way; inactive means no such curve, though single readings can be large or run the other way.

Legend:
[1] = Quantitative High-Throughput drug screen in 47 multiple myeloma cell lines against the NCATS MIPE library collection: OCIMY7_PLB cell viability assay (AID 1918987); further: nearly all actives have a fitted effect of over 65% in size
In short: (§1)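 ATP-based CellTiter-Glo luminescence after 48 h drug exposure (37 °C, 5% CO2) of 500 myeloma cells per well. DMSO-only wells set 100% viability, media-only wells 0%; MIPE 4.0 library added by pin tool.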

[2] = Quantitative High-Throughput drug screen in 47 multiple myeloma cell lines against the NCATS MIPE library collection: OCIMY5_PLB cell viability assay (AID 1918988); further: nearly all actives have a fitted effect of over 65% in size
In short: as §1

[3] = Quantitative High-Throughput drug screen in 47 multiple myeloma cell lines against the NCATS MIPE library collection: OPM1_PLB cell viability assay (AID 1918989); further: nearly all actives have a fitted effect of over 40% in size
In short: as §1

[4] = Quantitative High-Throughput drug screen in 47 multiple myeloma cell lines against the NCATS MIPE library collection: U266_ATCC cell viability assay (AID 1919864); further: nearly all actives have a fitted effect of over 35% in size
In short: as §1

[5] = Quantitative High-Throughput drug screen in 47 multiple myeloma cell lines against the NCATS MIPE library collection: XG1_PLB cell viability assay (AID 1919866); further: nearly all actives have a fitted effect of over 35% in size
In short: as §1

[6] = Quantitative High-Throughput drug screen in 47 multiple myeloma cell lines against the NCATS MIPE library collection: SKMM1_PLB cell viability assay (AID 1919863); conditions: SKMM1 myeloma viability, CellTiter-Glo ATP, 48 h; viability: stronger effect = lower value; further: nearly all actives have a fitted effect of over 35% in size
In short: as §1

[7] = Quantitative High-Throughput drug screen in 47 multiple myeloma cell lines against the NCATS MIPE library collection: XG6_PLB cell viability assay (AID 1919865); further: nearly all actives have a fitted effect of over 40% in size
In short: as §1

[8] = Quantitative High-Throughput drug screen in 47 multiple myeloma cell lines against the NCATS MIPE library collection: VP6_DJ cell viability assay (AID 1919867); further: nearly all actives have a fitted effect of over 40% in size
In short: as §1

[9] = Quantitative High-Throughput drug screen in 47 multiple myeloma cell lines against the NCATS MIPE library collection: UTMC2_PLB cell viability assay (AID 1919868); conditions: CellTiter-Glo ATP luminescence, 48 h; viability (% of DMSO control): at 45.8 µM (top of the series); further: nearly all actives have a fitted effect of over 55% in size
In short: as §1

[10] = Quantitative High-Throughput drug screen in 47 multiple myeloma cell lines against the NCATS MIPE library collection: PE2_PLB cell viability assay (AID 1919869); further: nearly all actives have a fitted effect of over 35% in size
In short: as §1
Potency means the concentration at half of the fitted maximal effect.

CN(C)C(=O)c1ccc(S(=O)(=O)c2ccc(NC(=O)[C@@](C)(O)C(F)(F)F)c(Cl)c2)cc1
inactive: Potency [3] | Potency [4]
active: Potency [1] 11.8 µM | Potency [2] 20.9 µM | Potency [5] 3.32 µM

CN1CCN(CCCN2c3ccccc3Sc3ccc(C(F)(F)F)cc32)CC1
active: Potency [1] 5.9 µM | Potency [3] 26.4 µM | Potency [4] 1.66 µM | Potency [7] 1.05 µM | Potency [5] 1.18 µM | Potency [8] 2.09 µM | Potency [9] 10.5 µM | Potency [10] 9.35 µM
inactive: Potency [2] | viability [6] 123%

Cc1ccc(NC(=O)c2cccc(C(C)(C)C#N)c2)cc1Nc1ccc2ncn(C)c(=O)c2c1
active: Potency [1] 0.935 µM | Potency [2] 16.6 µM | Potency [3] 14.8 µM | Potency [6] 1.66 µM | Potency [4] 18.7 µM | Potency [7] 5.26 µM | Potency [10] 5.9 µM

OCCn1cc(-c2cnc3nnn(Cc4ccc5ncccc5c4)c3n2)cn1
inactive: Potency [1] | Potency [3] | Potency [7] | Potency [5] | Potency [9] | Potency [10]
active: Potency [2] 9.35 µM | Potency [6] 16.6 µM | Potency [4] 2.09 µM

CCOC(=O)C1=C[C@]2(CC)CCCN3CCc4c(n1c1ccccc41)[C@@H]32
active: Potency [1] 9.35 µM | Potency [2] 13.2 µM | Potency [3] 8.33 µM | Potency [6] 26.4 µM | Potency [4] 16.6 µM | Potency [7] 7.43 µM | Potency [5] 6.62 µM | Potency [8] 9.35 µM | Potency [9] 9.35 µM | Potency [10] 9.35 µM

CN[C@@H](C)C(=O)N[C@H]1CCCC[C@H]2CC[C@@H](C(=O)N[C@@H](c3ccccc3)c3cn(CCCCc4ccc(CCCCn5cc([C@@H](NC(=O)[C@@H]6CC[C@@H]7CCCC[C@H](NC(=O)[C@H](C)NC)C(=O)N76)c6ccccc6)nn5)cc4)nn3)N2C1=O
active: Potency [1] 0.001 µM | Potency [2] 16.6 µM | Potency [3] 16.6 µM | Potency [6] 0.0037 µM | Potency [7] 20.9 µM | Potency [5] 23.5 µM | Potency [8] 18.7 µM | Potency [10] 18.7 µM

N#CC[C@H](C1CCCC1)n1cc(-c2ncnc3[nH]ccc23)cn1
active: Potency [1] 18.7 µM | Potency [2] 20.9 µM | Potency [3] 6.62 µM | Potency [6] 6.62 µM | Potency [4] 18.7 µM | Potency [9] 9.35 µM

Cc1cc([C@@H](C)Nc2ccccc2C(=O)O)c2nc(N3CCOCC3)cc(=O)n2c1
active: Potency [1] 2.15 µM | Potency [2] 38.2 µM | Potency [3] 17.1 µM | Potency [6] 27 µM | Potency [4] 5.4 µM | Potency [7] 1.91 µM | Potency [5] 4.29 µM | Potency [8] 9.59 µM | Potency [9] 3.82 µM | Potency [10] 9.59 µM

COc1ccccc1[C@H](c1cccc2ccccc12)[C@@](C)(C#N)C(=O)N1CCC(c2cccc(C(F)(F)F)c2)CC1
active: Potency [1] 5.9 µM | Potency [2] 4.69 µM | Potency [3] 5.9 µM | Potency [6] 5.9 µM | Potency [7] 4.69 µM | Potency [5] 3.32 µM | Potency [8] 5.26 µM | Potency [9] 5.26 µM | Potency [10] 5.9 µM

O=C(Nc1ccc(F)c(C(F)(F)F)c1)Nc1nnc(-c2ccncc2)s1
active: Potency [2] 2.35 µM | Potency [3] 13.2 µM | Potency [6] 8.33 µM | Potency [8] 4.18 µM
inactive: Potency [1]

S=C(NCc1ccc2c(c1)OCO2)N1CCN(c2ncnc3c2oc2ccccc23)CC1
active: Potency [1] 4.29 µM | Potency [2] 9.59 µM | Potency [3] 2.41 µM | Potency [4] 12.1 µM | Potency [7] 2.41 µM | Potency [5] 0.96 µM | Potency [8] 0.96 µM | Potency [10] 6.79 µM

COc1ccc(-c2ccc3c(N4CCOC[C@H]4C)nc(N4CCOC[C@H]4C)nc3n2)cc1CO
active: Potency [1] 0.209 µM | Potency [2] 0.332 µM | Potency [3] 0.0148 µM | Potency [6] 0.0148 µM | Potency [4] 0.0074 µM | Potency [7] 0.0148 µM | Potency [8] 0.0066 µM | Potency [9] 0.001 µM | Potency [10] 0.0148 µM

COc1ccc([C@@H]2CC(=O)c3c(O)cc(O[C@@H]4O[C@H](CO[C@@H]5O[C@@H](C)[C@H](O)[C@@H](O)[C@@H]5O)[C@@H](O)[C@H](O)[C@@H]4O)cc3O2)cc1O
active: Potency [1] 6.62 µM | Potency [2] 13.2 µM | Potency [7] 5.9 µM | Potency [5] 4.18 µM
inactive: Potency [3] | viability [6] 111% and 110% | Potency [4] | Potency [8] | Potency [10]

CC(=O)Oc1ccccc1C(=O)O
active: Potency [1] 5.26 µM | Potency [2] 5.26 µM | Potency [4] 7.43 µM | Potency [7] 4.69 µM | Potency [5] 5.26 µM
inactive: Potency [3]

CC(C)C[C@H](NC(=O)[C@@H](O)[C@H](N)Cc1ccccc1)C(=O)O
active: Potency [1] 20.9 µM | Potency [2] 26.4 µM | Potency [3] 16.6 µM | Potency [6] 26.4 µM | Potency [4] 23.5 µM | Potency [7] 20.9 µM | Potency [5] 20.9 µM | Potency [9] 23.5 µM | Potency [10] 26.4 µM

CCOc1ccc(Cc2cc([C@@H]3O[C@H](CO)[C@@H](O)[C@H](O)[C@@H]3O)ccc2Cl)cc1
active: Potency [1] 3.72 µM | Potency [3] 14.8 µM | Potency [7] 3.32 µM | Potency [8] 16.6 µM
inactive: Potency [2] | Potency [4] | Potency [10]

CC(=O)NC(C)c1ccc(Oc2ccc(OC(C)C)cc2)cc1 (stereo unspecified)
active: Potency [1] 2.35 µM | Potency [2] 16.6 µM | Potency [3] 1.48 µM | Potency [5] 16.6 µM | Potency [10] 16.6 µM
inactive: Potency [4]

CCCS(=O)(=O)Nc1ccc(F)c(C(=O)c2c[nH]c3ncc(Cl)cc23)c1F
active: Potency [1] 1.32 µM | Potency [2] 14.8 µM | Potency [3] 18.7 µM | Potency [4] 11.8 µM | Potency [7] 10.5 µM | Potency [5] 18.7 µM | Potency [8] 14.8 µM
inactive: viability [6] 122%

Cc1c(CN2CCN(C(=O)C(C)C)CC2)sc2c(N3CCOCC3)nc(-c3cnc(N)nc3)nc12
active: Potency [1] 1.66 µM | Potency [2] 0.0743 µM | Potency [3] 0.118 µM | Potency [4] 0.372 µM | Potency [7] 0.132 µM | Potency [5] 0.0662 µM | Potency [8] 0.105 µM | Potency [9] 0.0526 µM | Potency [10] 0.0662 µM

O=C1CCCC2=C1C(c1[nH]ncc1Cl)N=C(Nc1nc3ccccc3o1)N2 (stereo unspecified)
active: Potency [1] 8.33 µM | Potency [2] 23.5 µM | Potency [3] 10.5 µM | Potency [6] 10.5 µM | Potency [4] 14.8 µM | Potency [7] 23.5 µM | Potency [5] 2.96 µM | Potency [8] 0.0935 µM | Potency [10] 0.526 µM

CCc1cncnc1N1CCN(Cc2nc3ccc(C(F)(F)F)cc3[nH]2)CC1
active: Potency [1] 23.5 µM | Potency [2] 23.5 µM | Potency [3] 18.7 µM | Potency [4] 6.62 µM | Potency [5] 10.5 µM | Potency [9] 18.7 µM

CN(C)c1ccc(Nc2nc(N)n(C(=O)c3c(F)cccc3F)n2)cc1
active: Potency [1] 2.35 µM | Potency [2] 11.8 µM | Potency [3] 5.26 µM | Potency [4] 18.7 µM | Potency [7] 3.72 µM | Potency [5] 0.935 µM | Potency [8] 16.6 µM | Potency [10] 5.9 µM

CCC(C)n1ncn(-c2ccc(N3CCN(c4ccc(OC[C@H]5CO[C@](Cn6cncn6)(c6ccc(Cl)cc6Cl)O5)cc4)CC3)cc2)c1=O (stereo partly specified)
active: Potency [2] 2.96 µM
inactive: Potency [1] | Potency [3] | Potency [4] | Potency [5] | Potency [10]

Cc1ccc(-n2nc(C(C)(C)C)cc2NC(=O)Nc2ccc(OCCN3CCOCC3)c3ccccc23)cc1
active: Potency [1] 2.96 µM | Potency [2] 20.9 µM | Potency [3] 26.4 µM | Potency [4] 23.5 µM | Potency [7] 3.32 µM | Potency [8] 10.5 µM | Potency [9] 4.18 µM | Potency [10] 16.6 µM

O=C(NOC[C@H](O)CO)c1ccc(F)c(F)c1Nc1ccc(I)cc1F
active: Potency [1] 0.0148 µM | Potency [3] 1.48 µM | Potency [4] 16.6 µM | Potency [7] 0.0074 µM | Potency [5] 0.0296 µM | Potency [8] 0.0372 µM | Potency [10] 0.0662 µM
inactive: Potency [2]

COc1ccc(-c2oc3cc(OC)ccc3c2C(=O)c2ccc(C#N)cc2)cc1
active: Potency [1] 14.8 µM | Potency [4] 16.6 µM | Potency [7] 3.32 µM | Potency [5] 8.33 µM
inactive: Potency [2] | Potency [3] | Potency [10]

COc1cccc2cc(-c3nc(C4CCC(C(=O)O)CC4)n4ncnc(N)c34)[nH]c12 (stereo unspecified)
active: Potency [1] 4.18 µM | Potency [2] 1.32 µM | Potency [3] 2.35 µM | Potency [4] 0.296 µM | Potency [7] 0.418 µM | Potency [5] 0.148 µM | Potency [8] 0.833 µM | Potency [9] 0.235 µM | Potency [10] 0.372 µM

CC[C@H](Nc1ncnc2nc[nH]c12)c1nc2cccc(F)c2c(=O)n1-c1ccccc1
active: Potency [1] 4.69 µM | Potency [2] 20.9 µM | Potency [3] 14.8 µM | Potency [6] 16.6 µM | Potency [7] 13.2 µM | Potency [9] 5.9 µM

Cc1cc2c(C(C)C)c(O)c(O)c(C=O)c2c(O)c1-c1c(C)cc2c(C(C)C)c(O)c(O)c(C=O)c2c1O
active: Potency [1] 8.33 µM | Potency [2] 14.8 µM | Potency [3] 10.5 µM | Potency [7] 7.43 µM | Potency [5] 8.33 µM | Potency [8] 5.9 µM | Potency [9] 5.9 µM | Potency [10] 5.9 µM

COc1ccc2c3n(c(=NC(=O)c4cccnc4)nc2c1OC)CCN3
active: Potency [1] 0.0743 µM | Potency [2] 3.72 µM | Potency [3] 16.6 µM | Potency [6] 0.148 µM | Potency [7] 0.59 µM | Potency [5] 1.48 µM | Potency [8] 1.48 µM | Potency [9] 3.32 µM | Potency [10] 11.8 µM

COc1ccc(CC2=NN3C([C@@H](CCc4ccccc4)[C@@H](C)O)=NC(C)C3C(=O)N2)cc1OC (stereo partly specified)
inactive: Potency [1] | Potency [2] | viability [6] 138% | Potency [4] | Potency [5] | Potency [10]
active: Potency [3] 2.64 µM
